Shown are actives, neighbours in structure and some others; about 3.5% of the full set was active somewhere.
BoNT-F LC inh – blocks Botulinum neurotoxin F light chain protease; Multiplex microsphere protease cleavage assay, flow cytometry; inhibition, % at 10 µM; 0.22% of 360,000 active; AID 588497; in the data active = inhibition above about 35%, passing the limit was not always enough; inconclusive = no clear call, values can overlap the other calls
Anthrax LF prot – blocks Bacillus anthracis lethal factor protease. P15917. AID 588501. multiplex microsphere protease cleavage assay, LF. 0.12% of 360,000 active. inhibition, % at 10 µM
Target sequence (P15917 whole entry, looked up): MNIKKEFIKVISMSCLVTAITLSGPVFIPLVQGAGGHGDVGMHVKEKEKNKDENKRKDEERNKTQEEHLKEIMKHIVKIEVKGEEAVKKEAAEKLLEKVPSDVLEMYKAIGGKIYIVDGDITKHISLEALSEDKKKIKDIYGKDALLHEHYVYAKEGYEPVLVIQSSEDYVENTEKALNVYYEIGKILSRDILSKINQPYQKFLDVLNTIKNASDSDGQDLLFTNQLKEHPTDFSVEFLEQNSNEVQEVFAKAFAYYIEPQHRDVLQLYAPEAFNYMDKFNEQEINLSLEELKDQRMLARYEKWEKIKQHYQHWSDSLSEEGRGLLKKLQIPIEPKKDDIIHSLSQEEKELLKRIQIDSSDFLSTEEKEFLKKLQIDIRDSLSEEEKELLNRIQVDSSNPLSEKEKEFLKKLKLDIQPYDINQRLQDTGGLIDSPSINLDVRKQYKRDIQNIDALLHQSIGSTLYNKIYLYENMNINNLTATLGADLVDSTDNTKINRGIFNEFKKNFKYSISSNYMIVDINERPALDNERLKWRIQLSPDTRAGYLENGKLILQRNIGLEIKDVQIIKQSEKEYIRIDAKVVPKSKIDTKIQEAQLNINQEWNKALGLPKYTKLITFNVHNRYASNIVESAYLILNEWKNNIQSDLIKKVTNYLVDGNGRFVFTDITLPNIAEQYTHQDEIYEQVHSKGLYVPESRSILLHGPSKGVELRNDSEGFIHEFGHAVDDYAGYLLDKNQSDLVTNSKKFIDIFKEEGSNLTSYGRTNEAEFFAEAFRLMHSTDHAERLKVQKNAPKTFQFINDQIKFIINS
BoNT A protease – BoNT A light chain protease inhibition; AID 588499; inhibition, % at 10 µM; 0.17% of 360,000 active; multiplex microsphere protease substrate cleavage, flow cytometry
Bead autofluor – flagged as autofluorescent in microsphere protease counterscreen | compound autofluorescence counterscreen, microsphere flow cytometry; stronger effect = higher value | fluorescence intensity (no concentration beside the values) | 3.1% of 360,000 active | AID 624483; in the data active = fluorescence intensity above about 16000; inconclusive = no clear call, values can overlap the other calls
Hits are given with their value. Rule as the data show it, unless noted: active = inhibition above about 30%; inconclusive = no clear call, values can overlap the other calls; inactive = below that.

How did Cn1c2nc(=O)n(-c3ccccc3)c(=O)c-2nc2c1CCCC2 do in these assays?
BoNT-F LC inh: inactive; Anthrax LF prot: inactive; BoNT A protease: inactive; Bead autofluor: inactive

How did COCCCN1C(=O)C(CC(=O)NC2CC2)CC(C(=O)N(C(C)C)C(C)C)=C1C (stereo unspecified) do in these assays?
BoNT-F LC inh: inactive; Anthrax LF prot: inactive; BoNT A protease: inactive; Bead autofluor: inactive

What do the screens show for `O=C(Nc1nc2c(s1)CCCC2=O)c1cnccn1`?
BoNT-F LC inh: inactive; Anthrax LF prot: inactive; BoNT A protease: inactive; Bead autofluor: 23908

How did CC(=O)Nc1ccc(NC(=O)CS(=O)(=O)c2cn(CC(=O)N3CCCC3)c3ccccc23)cc1 do in these assays?
BoNT-F LC inh: inactive; Anthrax LF prot: inactive; BoNT A protease: inactive; Bead autofluor: inactive

How did CS(=O)(=O)N(Cc1ccccc1)c1ccccc1C(=O)Nc1ccccc1C(=O)NCc1ccco1 do in these assays?
BoNT-F LC inh: inactive; Anthrax LF prot: inactive; BoNT A protease: inactive; Bead autofluor: 23578

How did CCCCCCc1cc2cc(-c3nnc(-c4ccccc4OC)o3)c(=O)oc2cc1O do in these assays?
BoNT-F LC inh: inactive; Anthrax LF prot: inactive; BoNT A protease: inconclusive; Bead autofluor: 22218

What do the screens show for `O=C(C(=O)N(Cc1ccccc1)Cc1ccccc1)c1c(-c2ccccc2)[nH]c2ccccc12`?
BoNT-F LC inh: inactive; Anthrax LF prot: inactive; BoNT A protease: inactive; Bead autofluor: inactive

Results for Nc1nsnc1C(=O)NCCO ?
BoNT-F LC inh: inactive; Anthrax LF prot: inactive; BoNT A protease: inactive; Bead autofluor: 17466

What do the screens show for `COC(=O)c1ccc(NC(=O)CN2C(=O)C3C4C=CC(C4)C3C2=O)cc1` (stereo unspecified)?
BoNT-F LC inh: inactive; Anthrax LF prot: inactive; BoNT A protease: inactive; Bead autofluor: 17210

How did O=C(COc1ccc(Cl)cc1Cl)NCc1ccncc1 do in these assays?
BoNT-F LC inh: inactive; Anthrax LF prot: inactive; BoNT A protease: inactive; Bead autofluor: 19178

Results for O=C(OCn1ncc(Cl)c(Cl)c1=O)c1cccc(C(F)(F)F)c1 ?
BoNT-F LC inh: inactive; Anthrax LF prot: inactive; BoNT A protease: inactive; Bead autofluor: 22357

How did CCOc1cccc2cc(C(=O)N3CCN(C/C=C/c4ccccc4)CC3)c(=O)oc12 do in these assays?
BoNT-F LC inh: inactive; Anthrax LF prot: inactive; BoNT A protease: inconclusive; Bead autofluor: 16172

Results for N#Cc1ccccc1/C=N/Nc1nc(-c2ccccc2)c2cc(Cl)ccc2n1 ?
BoNT-F LC inh: inactive; Anthrax LF prot: inactive; BoNT A protease: inactive; Bead autofluor: inactive

How did CC(=O)Nc1nc(=S)n(-c2ccccc2)[nH]1 do in these assays?
BoNT-F LC inh: inactive; Anthrax LF prot: inactive; BoNT A protease: inactive; Bead autofluor: 22526

Results for O=S(=O)(c1cccc(F)c1)N1CCN(Cc2ccc3c(c2)OCO3)CC1 ?
BoNT-F LC inh: inactive; Anthrax LF prot: inactive; BoNT A protease: inactive; Bead autofluor: 16310

What do the screens show for `COc1ccccc1C(CNC(=O)c1ccc(NS(=O)(=O)c2ccc3c(c2)OCCO3)cc1)N(C)C` (stereo unspecified)?
BoNT-F LC inh: inactive; Anthrax LF prot: inactive; BoNT A protease: inactive; Bead autofluor: inactive

What do the screens show for `CCCc1nc2cc(C)c(Br)c(C)n2c1Cc1ccccc1OC`?
BoNT-F LC inh: inactive; Anthrax LF prot: inactive; BoNT A protease: inactive; Bead autofluor: inactive

Results for CCc1ccc(CN(C)CC(=O)Nc2ccc(S(=O)(=O)N3CCOCC3)cc2)cc1 ?
BoNT-F LC inh: inactive; Anthrax LF prot: inactive; BoNT A protease: inactive; Bead autofluor: inactive

Results for Cc1ccc(C(=O)Nc2ccc(S(=O)(=O)N3CCc4ccccc43)cc2)o1 ?
BoNT-F LC inh: inactive; Anthrax LF prot: inactive; BoNT A protease: inconclusive; Bead autofluor: 23775

How did COC(=O)c1nc(NC(=O)c2ccc(Br)cc2)n[nH]1 do in these assays?
BoNT-F LC inh: inactive; Anthrax LF prot: inactive; BoNT A protease: inactive; Bead autofluor: inactive

How did CCCCN(CCCC)CCNC(=O)CNC(=O)c1cccs1 do in these assays?
BoNT-F LC inh: inactive; Anthrax LF prot: inactive; BoNT A protease: inactive; Bead autofluor: 21124

What do the screens show for `CC(=O)c1ccc2c(c1)N(Cc1ccccc1)C(=O)C(C)S2` (stereo unspecified)?
BoNT-F LC inh: inactive; Anthrax LF prot: inactive; BoNT A protease: inactive; Bead autofluor: inactive

How did COC(=O)c1cc(NC(=O)c2ccccc2)c(=O)oc1/C=C/Nc1ccc(Oc2ccccc2)cc1 do in these assays?
BoNT-F LC inh: 54; Anthrax LF prot: inactive; BoNT A protease: 43; Bead autofluor: 97551

How did O=C(O)Cn1c(O)c(C2=c3ccccc3=NC2=O)sc1=O do in these assays?
BoNT-F LC inh: inactive; Anthrax LF prot: inactive; BoNT A protease: inactive; Bead autofluor: inactive

How did Cc1ccc2nc(N/N=C/c3ccccc3C#N)nc(-c3ccccc3)c2c1 do in these assays?
BoNT-F LC inh: inactive; Anthrax LF prot: inactive; BoNT A protease: inactive; Bead autofluor: 17384

How did COc1ccc(C(=O)Nn2c(C)nc3ccccc3c2=O)cc1 do in these assays?
BoNT-F LC inh: inconclusive; Anthrax LF prot: inactive; BoNT A protease: inactive; Bead autofluor: inactive

Results for C=C(C)CSc1nc2nc(C)c(Br)cc2[nH]1 ?
BoNT-F LC inh: inactive; Anthrax LF prot: inactive; BoNT A protease: inactive; Bead autofluor: 22023

How did O=C(NCCO)C1(c2ccc(Cl)cc2)CCCC1 do in these assays?
BoNT-F LC inh: inactive; Anthrax LF prot: inactive; BoNT A protease: inactive; Bead autofluor: 24150

What do the screens show for `CCN1CCN(C(=O)c2ccccc2N(Cc2ccccc2)S(C)(=O)=O)CC1`?
BoNT-F LC inh: inactive; Anthrax LF prot: inactive; BoNT A protease: inactive; Bead autofluor: 21470

How did Cc1ccsc1-c1ccnc(-n2cccc2)n1 do in these assays?
BoNT-F LC inh: inactive; Anthrax LF prot: inactive; BoNT A protease: inactive; Bead autofluor: 16296

How did Cc1noc(C)c1CN(C(=S)NC1CC2CCC1C2)c1ccccc1 (stereo unspecified) do in these assays?
BoNT-F LC inh: 42; Anthrax LF prot: inactive; BoNT A protease: inactive; Bead autofluor: inactive

What do the screens show for `COC(=O)c1nc(NC(=O)c2ccccc2Cl)n[nH]1`?
BoNT-F LC inh: inactive; Anthrax LF prot: inactive; BoNT A protease: inactive; Bead autofluor: 22352

How did CCOc1ccc(C(=O)NCCc2cnc[nH]2)cc1 do in these assays?
BoNT-F LC inh: 49.9; Anthrax LF prot: inactive; BoNT A protease: inactive; Bead autofluor: inactive

How did CCOC(=O)[C@]12CCCC=C1N(Cc1cccc3ccccc13)C(=O)[C@H](CC(=O)NCCCN1CCCC1=O)C2 do in these assays?
BoNT-F LC inh: inactive; Anthrax LF prot: inactive; BoNT A protease: inactive; Bead autofluor: inactive

What do the screens show for `CC(C)n1nnnc1-c1cc(Cl)cc(Cl)c1`?
BoNT-F LC inh: inactive; Anthrax LF prot: inactive; BoNT A protease: inactive; Bead autofluor: 23056

What do the screens show for `COc1ccccc1N1CCN(C(=O)c2ccc3ncsc3c2)CC1`?
BoNT-F LC inh: inactive; Anthrax LF prot: inactive; BoNT A protease: inactive; Bead autofluor: inactive

Results for COc1ccc(CCN2C(=O)CCC2(C)c2nnnn2-c2c(C)cccc2C)cc1OC (stereo unspecified) ?
BoNT-F LC inh: inactive; Anthrax LF prot: inactive; BoNT A protease: inactive; Bead autofluor: inactive

Results for CCOC(=O)N1CCC(Nc2c(-c3ccc(C)cc3)c(=O)c2=O)CC1 ?
BoNT-F LC inh: inactive; Anthrax LF prot: inactive; BoNT A protease: inactive; Bead autofluor: inactive
